Data taken from PubChem BioAssay AID1159506 (National Center for Advancing Translational Sciences (NCATS), 2015).
Over roughly 59,000 sequences, the read-out has its median near -0.00055; the lowest 2% begin near -2. Only a selection was taken, and the lowest values are over-represented in it overall.

experiment: Identification of proteins required for the processing of the EWS-FLI1 nascent transcript; conditions: TC32 Ewing sarcoma NR0B1-luc vs CMV-luc (EWS-FLI1 target promoter against control promoter), 48 h; screened at 20 nM (by protocol);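 also: robust z of luciferase light less the median z of siRNAs with the same seed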
Description: Ewing sarcoma (ES) cells depend on the EWS-FLI1 fusion transcription factor for cell survival. Using an assay of EWS-FLI1 activity and genome-wide siRNA screening we have identified proteins required for the processing of the EWS-FLI1 nascent transcript. Parallel genome-wide siRNA-mediated RNAi screens were conducted in Ewing sarcoma TC32 cell lines expressing a luciferase (luc) reporter protein driven by either the promoter of the EWS-FLI1 target gene NR0B1 (TC32-NR0B1-luc) or the CMV promoter (TC32-CMV-luc). Luciferase activity was assessed 48 hours post siRNA-transfection.
Twenty microl of serum-free media containing Lipofectamine RNAiMax (0.05 microl) was added to wells containing siRNA (0.8 pmol). Lipid and siRNA were allowed to complex for 45 min at ambient temperature before addition of 600 cells in RPMI-1640, 20% FBS to yield final transfection mixtures containing 20 nM siRNA in RPMI-1640, 10% FBS. Luciferase expression was measured using OneGlo (Promega, Madison, WI). The genome-wide screening campaign was conducted using Ambion's human genome library version 4.1 (Ambion, Austin TX). This library targets approximately 21000 human genes, three siRNAs per gene. Each siRNA is arrayed in an individual well of a 384-well plate. Parallel transfections were conducted in TC32-NR0B1-luc and TC32-CMV-luc cell lines and luciferase expression (OneGlo, Promega) was assayed 48 h later on a PerkinElmer Envision 2104 Multilabel plate reader (PerkinElmer, Waltham, MA). Qiagen's AllStars Negative control was incorporated on all screening plates for normalization (16 wells per plate). Qiagen, Germantown, MDsiGL4 was incorporated as a positive transfection control (16 wells per plate) on all plates. […] The raw luciferase data for the NR0B1- and CMV-luc screens were normalized and z-score-MAD transformed using standard methods (Chung et al., 2008). The miRNA-like seed sequence of every siRNA was determined and the median z-score for all siRNA sequences with the same seed sequence was calculated. This z-score was subtracted from the z-score associated with each siRNA with that seed sequence to generate a seed-adjusted z-score value (Z) that was used when the results for the three siRNAs corresponding to each gene were compared (Marine et al., 2012)

First: UAUGUGCUGGUGAUCCUUC against DEAF1
Second: UGUUGUACAACGAUAGCCU against RELL1
The seed-corrected z-score of the first is higher: 0.839 for the first, -0.595 for the second.

Compared with AUUGUAACGGGUUUUGUUC against CHRNB4, AACUGUUCCAUCGACUUGG against RASAL1 is lower in seed-corrected z-score: -0.325 for the first, -0.492 for the second.

Compared with UUACUGUCCAGAGCACUGA against SMARCD3, UUUGCUAUAAUCCACCUCC against IK is lower in seed-corrected z-score: -0.925 for the first, -3.11 for the second.

First: UAGACGAUAAGACUCUUUC against NCOA7
Second: UAUUGAAGCAACUAGGAUG against KIAA0754
The seed-corrected z-score of the first is higher: -0.339 for the first, -0.869 for the second.

Going from UGCAGGAUGACCAAAGUGC against LGALS14 to AAUAUGUCCAGCCCAGCUG against CLIC1, the seed-corrected z-score falls from 0.705 to -0.000686.

Going from UUUCCUUUGGUUGUUAAUG against FDX1 to UUCCGAGAUAUGGAGGUAC against KIAA0368, the seed-corrected z-score rises from -0.575 to 0.95.

Going from UCAUCUUCUUCCGUUGCCG against PPP1R1A to UAAGAAAAAGCGGAGUUCG against FZD7, the seed-corrected z-score falls from 0.273 to 0.0443.

Going from UUCUUUUGACUCUUAGUCC against CLEC4C to UAGCCUAGGAGAUACAUCG against COPB2, the seed-corrected z-score falls from -2.28 to -3.63.

Compared with UAACUUUUCCCUUAUUCAG against FAM90A3P, UUCCGUGUGAAACAGAUGG against ARMC4 is lower in seed-corrected z-score: 0.873 for the first, 0.434 for the second.

Compared with AAUGUAGUAAAUGCAAGUU against C3orf79, UUCUGGUAGAAGCAUUUCC against ZNF25 is lower in seed-corrected z-score: -0.0591 for the first, -1.93 for the second.

Going from UGAUGAAGUAGGUCACGGC against SLC29A4 to UUUUCAGUCUCACUAGUUU against MIPEPP3, the seed-corrected z-score rises from 0.41 to 0.623.

Going from AUUCUUAAUCUUUACAUCC against BRDTP1 to UAAGGGUCCUUCCAUGGCC against PVRIG, the seed-corrected z-score falls from 0.809 to 0.201.

First: AUGUUUCCCAUAACAGUGG against OR4D2
Second: UGAAAAUCACGAGAUUUCC against TEAD1
The seed-corrected z-score of the first is lower: -3.19 for the first, 0.305 for the second.

Compared with UGUUAAACUGCUAAGGAUG against RPRD2, UCAUGUACGGCCUCUUCCC against CCDC8 is higher in seed-corrected z-score: -0.294 for the first, 0.173 for the second.

Going from UCUGUGAGCAGUUUCCACU against SOX21 to UGAAUGUCUUGCGAUUUGC against CADM2, the seed-corrected z-score rises from -2.74 to 0.122.

Going from UCCCAACCCAGUCAUAACC against BEST3 to UUUCGGUACUCGGUUAACC against EIF3FP3, the seed-corrected z-score rises from 0.332 to 0.962.

Going from UUGUCGUGAAAUGAAACUC against TTLL11 to UUCCUUUCCACUGCCGUGU against CHRAC1, the seed-corrected z-score rises from -0.262 to 0.0577.

Going from UUCGUUAAGCAAACACUCG against ADAMTS9 to UUUCAGAUAAGCACGAAGC against EIF3M, the seed-corrected z-score rises from 0.367 to 1.89.

Compared with UUAGCUGCAUGAUACCAGG against FAM151B, AUAGUUACAGAGGCAAGAG against MESTP3 is higher in seed-corrected z-score: -2.3 for the first, 1.98 for the second.

Going from UAUCUAACUUCUGUCCCGC against HCCS to UCUGCAACAAGAUCAACAG against POP5, the seed-corrected z-score rises from 0.00186 to 0.345.

Going from UUUUCUACAGCUCUCACUC against CREB3 to AAACCUAAAAAUGCACUCC against MAGEE1, the seed-corrected z-score rises from -2.05 to 0.116.

Going from UAGGUGACGAUCUCCAUCA against HCK to UUUCAUAUGUGAAUCCUCC against TCN2, the seed-corrected z-score rises from -1.81 to 0.641.

First: AAACUAGUAACUCCUCGUC against PRDM8
Second: AGUUGAAUAAGAAAGUACC against MTM1
The seed-corrected z-score of the first is lower: -2.41 for the first, 1.55 for the second.

First: UCAAACACCAGGGUGAGGG against CDK18
Second: AACUGGUUAUGGUAGUUGC against RMI2
The seed-corrected z-score of the first is higher: -0.15 for the first, -2.9 for the second.

Compared with UCAGGAUCCAGACAGUUGC against TP53AIP1, UUAGGUGCACCAGUAAGAG against PEX2 is lower in seed-corrected z-score: 0.541 for the first, -1.19 for the second.

Going from UCCAGUAAAAGGCUGAGCG against LGI1 to UCAGGAUGAUGUGUGGGAU against KRTAP5-11, the seed-corrected z-score rises from -3.39 to -1.11.

Compared with UGCUGUUCAAGCGAAUGCC against DRG1, AUAAGAUUGGAAUUCGACG against ARL6 is lower in seed-corrected z-score: 0.745 for the first, 0.549 for the second.

Going from UUUGGAGCUACCACCCGAC against MRPL27 to AAAGCGACACCUGUCAGUC against IKBKAP, the seed-corrected z-score falls from 0.314 to -0.0431.

First: UUCAAUGAUAAUAAGGUUG against SF3B3
Second: UUUAUCGAAAGCAAAAUUG against MTPAP
The seed-corrected z-score of the first is lower: -3.05 for the first, 0.577 for the second.

Going from AAAUCGACUACUGAGAACC against CUL9 to AUCCCGACAAUCACCUUCC against DPAGT1, the seed-corrected z-score falls from 0.396 to -0.101.

Going from AAUGUGGUGAAUACCUCGC against TXLNA to AUCGGUCACAAAUUGUGGG against ABCE1, the seed-corrected z-score falls from 0.621 to -2.31.

Going from UGUUCAUCAAGAGGUUUCC against NUP188 to UUUCCAUAGACUUUCCCAC against KLF9, the seed-corrected z-score falls from 0.194 to -0.352.

Going from UUUCUUAACUGAGUUCCUC against BMF to UAUCAACUCAGUCCUCAGC against HPS6, the seed-corrected z-score rises from -0.0574 to 0.543.

For AAGACUUUCAGACAUUUGU against ZNF181, the seed-corrected z-score was -0.276.
